# How the values were obtained:
# Experiment in all cases: DAPPL (digital affinity profiling via proximity ligation, sequencing); 10 mM Tris-HCl pH 7.5, 50 mM NaCl, 1 mM DTT, 4% glycerol, room temperature, 30 min; GST-TFs on glutathione beads, 16-mer random dsDNA library, 0.1% formaldehyde crosslink after washing; high values mean tight binding
# Conditions in all cases: protein: recombinant; tags: N-terminal GST; dsDNA, one strand shown
# FEV = target: T1, FEV (Homo sapiens, UniProt Q99581 1-238)
# T1 sequence: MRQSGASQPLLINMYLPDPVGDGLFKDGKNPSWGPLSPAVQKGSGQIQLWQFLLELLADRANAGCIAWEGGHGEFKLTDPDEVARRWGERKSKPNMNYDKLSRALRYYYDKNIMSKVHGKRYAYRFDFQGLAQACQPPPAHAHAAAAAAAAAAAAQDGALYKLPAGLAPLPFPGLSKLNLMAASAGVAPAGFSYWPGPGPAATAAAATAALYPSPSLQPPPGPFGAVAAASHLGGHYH
# How it was run: (§1)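 A tag-only sample was pooled with DNA-barcoded human transcription factors that had been expressed in yeast as GST fusions and captured on glutathione beads. The pools were incubated for 30 min at room temperature with 200 nmole of a random double-stranded 16-mer DNA library in Tris/NaCl/DTT/glycerol buffer, then washed, crosslinked with 0.1% formaldehyde, proximity-ligated (BsaI/T4 ligase, 1 h, 37 °C), PCR-amplified and sequenced on an Illumina NextSeq500. Binding signal is each hexamer's read frequency for a factor divided by its frequency for the tag-only sample.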
# ETV5 = ETV5 (Homo sapiens, UniProt P41161 1-510)
# ETV5, sequence (P41161 whole entry): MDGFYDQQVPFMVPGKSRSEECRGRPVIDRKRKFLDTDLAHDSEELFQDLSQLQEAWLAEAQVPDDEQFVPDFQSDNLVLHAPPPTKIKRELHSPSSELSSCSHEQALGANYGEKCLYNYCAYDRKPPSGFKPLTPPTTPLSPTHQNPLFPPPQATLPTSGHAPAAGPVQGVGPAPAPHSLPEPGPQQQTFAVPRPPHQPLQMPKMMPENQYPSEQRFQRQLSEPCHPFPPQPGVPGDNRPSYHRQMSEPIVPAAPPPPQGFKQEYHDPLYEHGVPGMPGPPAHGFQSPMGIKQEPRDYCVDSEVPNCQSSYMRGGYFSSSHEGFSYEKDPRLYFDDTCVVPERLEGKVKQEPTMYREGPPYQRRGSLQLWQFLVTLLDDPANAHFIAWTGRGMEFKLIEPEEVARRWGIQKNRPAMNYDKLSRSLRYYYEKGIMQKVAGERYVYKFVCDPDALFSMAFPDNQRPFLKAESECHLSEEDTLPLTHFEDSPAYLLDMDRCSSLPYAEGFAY
# How it was run: as §1
# SPIC = target: T2, SPIC (Homo sapiens, UniProt Q8N5J4 1-248)
# T2 sequence: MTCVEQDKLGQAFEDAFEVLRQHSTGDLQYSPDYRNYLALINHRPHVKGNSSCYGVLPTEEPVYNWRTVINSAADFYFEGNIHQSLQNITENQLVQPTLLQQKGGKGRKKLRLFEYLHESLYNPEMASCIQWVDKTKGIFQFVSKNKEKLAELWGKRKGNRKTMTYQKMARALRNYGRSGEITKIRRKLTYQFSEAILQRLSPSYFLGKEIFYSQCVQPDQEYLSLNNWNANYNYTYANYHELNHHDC
# How it was run: as §1
# ELF4 = ELF4 (Homo sapiens, UniProt Q99607 1-663)
# ELF4, sequence (Q99607 whole entry): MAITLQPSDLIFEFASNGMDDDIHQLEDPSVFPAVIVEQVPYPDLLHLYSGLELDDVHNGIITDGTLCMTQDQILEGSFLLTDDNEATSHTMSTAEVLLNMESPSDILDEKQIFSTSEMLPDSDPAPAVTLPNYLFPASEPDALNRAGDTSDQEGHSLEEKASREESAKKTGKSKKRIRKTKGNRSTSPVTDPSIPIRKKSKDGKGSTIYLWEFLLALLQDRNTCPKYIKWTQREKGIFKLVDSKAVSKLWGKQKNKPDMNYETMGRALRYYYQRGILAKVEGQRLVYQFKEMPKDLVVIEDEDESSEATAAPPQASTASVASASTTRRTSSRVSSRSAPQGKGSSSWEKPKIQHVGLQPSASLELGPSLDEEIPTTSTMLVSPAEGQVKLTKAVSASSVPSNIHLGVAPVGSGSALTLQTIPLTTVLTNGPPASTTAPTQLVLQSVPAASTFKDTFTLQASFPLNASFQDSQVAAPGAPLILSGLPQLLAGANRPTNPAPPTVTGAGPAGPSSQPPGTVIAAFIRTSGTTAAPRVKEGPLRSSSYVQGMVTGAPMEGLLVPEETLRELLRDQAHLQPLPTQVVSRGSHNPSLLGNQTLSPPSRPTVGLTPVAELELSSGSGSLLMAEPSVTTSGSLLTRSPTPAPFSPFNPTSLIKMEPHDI
# How it was run: as §1
# ELK4 = target: T3, ELK4 (Homo sapiens, UniProt P28324-2 1-405)
# T3 sequence: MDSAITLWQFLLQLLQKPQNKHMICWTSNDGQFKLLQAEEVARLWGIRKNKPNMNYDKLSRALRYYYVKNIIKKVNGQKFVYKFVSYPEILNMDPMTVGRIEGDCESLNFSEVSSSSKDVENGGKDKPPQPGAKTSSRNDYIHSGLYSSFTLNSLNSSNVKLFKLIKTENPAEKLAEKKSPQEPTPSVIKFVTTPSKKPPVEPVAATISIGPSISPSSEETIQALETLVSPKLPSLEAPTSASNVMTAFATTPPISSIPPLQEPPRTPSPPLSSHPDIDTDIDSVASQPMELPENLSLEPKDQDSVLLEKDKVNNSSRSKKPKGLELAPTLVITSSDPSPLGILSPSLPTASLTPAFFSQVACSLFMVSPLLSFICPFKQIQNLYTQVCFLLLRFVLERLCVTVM
# How it was run: as §1
# ETV2 = target: T4, ETV2 (Homo sapiens, UniProt O00321 1-342)
# T4 sequence: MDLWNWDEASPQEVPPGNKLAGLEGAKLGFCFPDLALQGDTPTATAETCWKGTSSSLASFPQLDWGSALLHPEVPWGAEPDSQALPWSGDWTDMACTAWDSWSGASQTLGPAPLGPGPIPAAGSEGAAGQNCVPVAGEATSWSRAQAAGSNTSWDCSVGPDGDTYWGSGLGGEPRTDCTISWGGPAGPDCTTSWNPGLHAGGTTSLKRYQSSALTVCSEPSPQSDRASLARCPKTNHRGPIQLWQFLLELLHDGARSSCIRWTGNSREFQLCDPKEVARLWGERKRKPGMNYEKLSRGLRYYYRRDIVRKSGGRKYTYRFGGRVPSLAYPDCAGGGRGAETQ
# How it was run: as §1
# ELF3 = target: T5, ELF3 (Homo sapiens, UniProt P78545 1-371)
# T5 sequence: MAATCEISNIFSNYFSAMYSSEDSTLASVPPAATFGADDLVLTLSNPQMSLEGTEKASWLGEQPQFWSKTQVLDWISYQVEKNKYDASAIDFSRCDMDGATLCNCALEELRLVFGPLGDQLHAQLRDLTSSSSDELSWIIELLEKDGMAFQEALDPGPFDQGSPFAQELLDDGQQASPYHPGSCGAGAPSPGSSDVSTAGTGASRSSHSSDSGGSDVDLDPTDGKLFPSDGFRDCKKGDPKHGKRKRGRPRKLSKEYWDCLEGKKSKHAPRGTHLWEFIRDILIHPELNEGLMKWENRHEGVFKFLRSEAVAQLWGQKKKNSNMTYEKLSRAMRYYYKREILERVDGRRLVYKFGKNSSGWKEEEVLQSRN
# How it was run: as §1
# ETV1 = ETV1 (Homo sapiens, UniProt P50549 1-477)
# ETV1, sequence (P50549 whole entry): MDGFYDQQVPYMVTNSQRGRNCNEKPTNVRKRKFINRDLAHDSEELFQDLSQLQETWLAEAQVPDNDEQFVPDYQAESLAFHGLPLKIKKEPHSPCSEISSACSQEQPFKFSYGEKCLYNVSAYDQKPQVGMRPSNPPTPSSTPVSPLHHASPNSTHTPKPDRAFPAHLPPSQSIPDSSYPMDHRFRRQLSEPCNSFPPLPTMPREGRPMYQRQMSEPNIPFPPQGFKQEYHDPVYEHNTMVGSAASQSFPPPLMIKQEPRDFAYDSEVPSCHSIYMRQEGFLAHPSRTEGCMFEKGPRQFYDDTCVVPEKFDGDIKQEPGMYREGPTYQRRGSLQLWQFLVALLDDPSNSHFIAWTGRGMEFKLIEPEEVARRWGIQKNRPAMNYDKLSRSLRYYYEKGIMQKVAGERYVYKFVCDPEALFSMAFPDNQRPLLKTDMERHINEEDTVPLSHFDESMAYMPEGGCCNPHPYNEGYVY
# How it was run: as §1
# ERF = target: T6, ERF (Homo sapiens, UniProt P50548 1-548)
# T6 sequence: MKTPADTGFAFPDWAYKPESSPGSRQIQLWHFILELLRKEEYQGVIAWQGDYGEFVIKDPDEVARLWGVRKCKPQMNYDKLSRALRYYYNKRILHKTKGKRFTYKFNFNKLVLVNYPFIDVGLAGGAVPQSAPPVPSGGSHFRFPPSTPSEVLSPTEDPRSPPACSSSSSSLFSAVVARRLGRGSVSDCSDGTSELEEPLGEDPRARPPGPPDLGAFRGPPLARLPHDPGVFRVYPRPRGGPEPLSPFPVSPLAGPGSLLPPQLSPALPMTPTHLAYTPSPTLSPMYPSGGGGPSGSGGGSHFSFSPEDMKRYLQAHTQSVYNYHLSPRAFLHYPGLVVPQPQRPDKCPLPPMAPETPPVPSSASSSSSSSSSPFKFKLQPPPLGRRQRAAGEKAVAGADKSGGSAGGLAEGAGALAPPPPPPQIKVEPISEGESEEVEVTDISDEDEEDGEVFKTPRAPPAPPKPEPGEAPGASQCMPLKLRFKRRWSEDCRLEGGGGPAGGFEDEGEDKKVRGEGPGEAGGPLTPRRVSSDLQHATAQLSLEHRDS
# How it was run: as §1
# ETV3L = target: T7, ETV3L (Homo sapiens, UniProt Q6ZN32 1-361)
# T7 sequence: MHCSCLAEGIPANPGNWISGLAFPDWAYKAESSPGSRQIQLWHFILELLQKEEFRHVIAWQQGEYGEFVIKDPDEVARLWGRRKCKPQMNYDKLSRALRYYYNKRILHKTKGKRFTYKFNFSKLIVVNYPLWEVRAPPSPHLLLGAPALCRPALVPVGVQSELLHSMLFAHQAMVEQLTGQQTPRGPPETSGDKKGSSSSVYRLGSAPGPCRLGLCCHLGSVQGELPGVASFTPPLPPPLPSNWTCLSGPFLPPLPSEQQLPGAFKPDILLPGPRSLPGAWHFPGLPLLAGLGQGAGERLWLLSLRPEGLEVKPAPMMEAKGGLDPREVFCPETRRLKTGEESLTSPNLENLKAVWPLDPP
# How it was run: as §1
# ETS2 = target: T8, ETS2 (Homo sapiens, UniProt P15036 1-469)
# T8 sequence: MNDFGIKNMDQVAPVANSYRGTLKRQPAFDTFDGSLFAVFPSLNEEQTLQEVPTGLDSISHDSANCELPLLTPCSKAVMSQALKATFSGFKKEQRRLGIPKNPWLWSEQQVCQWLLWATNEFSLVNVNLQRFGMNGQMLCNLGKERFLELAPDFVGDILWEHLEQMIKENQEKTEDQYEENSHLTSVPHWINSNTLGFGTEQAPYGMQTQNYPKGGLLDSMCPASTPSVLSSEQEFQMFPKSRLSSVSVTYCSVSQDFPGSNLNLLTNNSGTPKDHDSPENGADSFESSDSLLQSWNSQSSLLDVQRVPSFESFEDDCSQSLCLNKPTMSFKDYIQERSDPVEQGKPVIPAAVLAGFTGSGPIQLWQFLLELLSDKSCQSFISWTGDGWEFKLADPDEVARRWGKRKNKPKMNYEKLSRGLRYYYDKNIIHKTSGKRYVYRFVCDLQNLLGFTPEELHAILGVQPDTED
# How it was run: as §1
# SPDEF = target: T9, SPDEF (Homo sapiens, UniProt O95238 1-335)
# T9 sequence: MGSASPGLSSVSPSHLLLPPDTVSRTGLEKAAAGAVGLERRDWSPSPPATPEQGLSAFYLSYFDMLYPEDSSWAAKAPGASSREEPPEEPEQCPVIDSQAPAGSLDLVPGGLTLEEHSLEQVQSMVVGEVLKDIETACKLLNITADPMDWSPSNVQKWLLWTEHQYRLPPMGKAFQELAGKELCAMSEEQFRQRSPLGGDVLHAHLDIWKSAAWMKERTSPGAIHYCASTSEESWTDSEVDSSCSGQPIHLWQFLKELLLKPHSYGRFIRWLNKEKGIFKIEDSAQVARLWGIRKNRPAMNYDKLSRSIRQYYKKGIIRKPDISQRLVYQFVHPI
# How it was run: as §1
# ETV7 = target: T10, ETV7 (Homo sapiens, UniProt Q9Y603 1-341)
# T10 sequence: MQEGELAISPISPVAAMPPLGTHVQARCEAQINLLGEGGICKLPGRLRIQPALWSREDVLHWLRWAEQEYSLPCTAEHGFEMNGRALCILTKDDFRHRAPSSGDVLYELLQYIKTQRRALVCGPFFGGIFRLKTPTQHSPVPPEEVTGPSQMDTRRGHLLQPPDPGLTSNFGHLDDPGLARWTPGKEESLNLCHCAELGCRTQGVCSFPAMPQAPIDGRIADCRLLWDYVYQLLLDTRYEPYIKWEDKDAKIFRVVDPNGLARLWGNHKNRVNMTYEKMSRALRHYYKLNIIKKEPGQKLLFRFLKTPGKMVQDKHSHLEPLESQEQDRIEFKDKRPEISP
# How it was run: as §1
# ELF5 = target: T11, ELF5 (Homo sapiens, UniProt Q9UKW6-2 1-255)
# T11 sequence: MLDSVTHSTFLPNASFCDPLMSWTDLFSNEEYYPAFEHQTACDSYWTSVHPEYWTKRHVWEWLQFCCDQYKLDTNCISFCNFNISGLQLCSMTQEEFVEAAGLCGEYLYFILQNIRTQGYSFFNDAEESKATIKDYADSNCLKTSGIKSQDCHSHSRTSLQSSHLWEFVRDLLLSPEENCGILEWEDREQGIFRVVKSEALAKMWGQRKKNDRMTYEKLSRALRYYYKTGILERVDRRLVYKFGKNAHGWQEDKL
# How it was run: as §1
# ETV3 = target: T12, ETV3 (Homo sapiens, UniProt P41162-2 1-143)
# T12 sequence: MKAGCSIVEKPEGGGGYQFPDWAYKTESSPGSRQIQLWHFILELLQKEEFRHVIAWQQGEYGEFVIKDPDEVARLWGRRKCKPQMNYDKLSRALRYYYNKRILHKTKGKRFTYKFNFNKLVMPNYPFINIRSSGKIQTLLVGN
# How it was run: as §1
# ETV6 = ETV6 (Homo sapiens, UniProt P41212 1-452)
# ETV6, sequence (P41212 whole entry): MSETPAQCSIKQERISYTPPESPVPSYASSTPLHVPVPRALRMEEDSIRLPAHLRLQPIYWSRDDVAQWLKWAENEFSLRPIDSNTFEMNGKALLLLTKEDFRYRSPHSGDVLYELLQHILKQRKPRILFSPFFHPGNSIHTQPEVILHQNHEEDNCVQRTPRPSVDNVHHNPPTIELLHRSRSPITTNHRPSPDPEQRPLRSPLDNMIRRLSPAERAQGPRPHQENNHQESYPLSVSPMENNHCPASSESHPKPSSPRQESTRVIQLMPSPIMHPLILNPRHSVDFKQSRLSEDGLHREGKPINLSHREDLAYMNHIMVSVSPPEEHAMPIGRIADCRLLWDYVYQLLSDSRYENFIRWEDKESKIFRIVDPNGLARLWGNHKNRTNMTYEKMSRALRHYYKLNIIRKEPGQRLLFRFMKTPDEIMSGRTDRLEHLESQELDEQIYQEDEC
# How it was run: as §1
sequence,measurement,setting,value
TGCACC,binding signal,FEV,"1.23 fold enrichment (6-mer frequency, TF over GST control)"
same,binding signal,ETV5,"1.12 fold enrichment (6-mer frequency, TF over GST control)"
same,binding signal,SPIC,"1.14 fold enrichment (6-mer frequency, TF over GST control)"
same,binding signal,ELF4,"1.19 fold enrichment (6-mer frequency, TF over GST control)"
same,binding signal,ELK4,"1.3 fold enrichment (6-mer frequency, TF over GST control)"
same,binding signal,ETV2,"1.13 fold enrichment (6-mer frequency, TF over GST control)"
same,binding signal,ELF3,"1.21 fold enrichment (6-mer frequency, TF over GST control)"
same,binding signal,ETV1,"1.13 fold enrichment (6-mer frequency, TF over GST control)"
same,binding signal,ERF,"1.21 fold enrichment (6-mer frequency, TF over GST control)"
same,binding signal,ETV3L,"1.21 fold enrichment (6-mer frequency, TF over GST control)"
same,binding signal,ETS2,"1.08 fold enrichment (6-mer frequency, TF over GST control)"
same,binding signal,SPDEF,"1.2 fold enrichment (6-mer frequency, TF over GST control)"
same,binding signal,ETV7,"1.02 fold enrichment (6-mer frequency, TF over GST control)"
same,binding signal,ELF5,"1.16 fold enrichment (6-mer frequency, TF over GST control)"
same,binding signal,ETV3,"1.24 fold enrichment (6-mer frequency, TF over GST control)"
same,binding signal,ETV6,"1.19 fold enrichment (6-mer frequency, TF over GST control)"
